The campaign covered roughly 39,000 compounds. About 3,300 (8.5%) were called active. The full list was thinned out, with actives kept by preference.
system: HepG2; assay: cytotoxicity call (relative viability < 0.9); conditions: 10 µM

Row | Structure (SMILES) | cytotoxicity call
1 | COc1ccc(COC[C@]23Oc4ccccc4[C@H]([C@H]2CO[Si](C)(C)C(C)(C)C)N(C(=O)CC(C)=O)C(=O)N3C)cc1 | inactive
2 | C[C@@]1(NC(=O)Cc2ccc(S(=O)(=O)N3CCOCC3)s2)CCS(=O)(=O)C1 | inactive
3 | Cc1ccc(S(=O)(=O)N(C)C[C@@H]2Oc3ccc(NC(=O)Nc4ccc(C(F)(F)F)cc4)cc3CC(=O)N([C@@H](C)CO)C[C@@H]2C)cc1 | active
4 | CN[C@H]1CC[C@@H](c2ccc(Cl)c(Cl)c2)c2ccccc21 | active
5 | C[C@@H]1CN([C@@H](C)CO)C(=O)c2cccc(NS(=O)(=O)c3ccc(Cl)cc3)c2O[C@H]1CN(C)C(=O)Nc1ccc(C(F)(F)F)cc1 | inactive
6 | C[C@@H]1CN([C@@H](C)CO)C(=O)c2cccc(NS(=O)(=O)c3cccs3)c2O[C@H]1CN(C)S(=O)(=O)c1ccccc1 | inactive
7 | C[C@@H]1CN([C@H](C)CO)C(=O)c2cc(NS(C)(=O)=O)ccc2O[C@@H]1CN(C)Cc1ccc(C(=O)Nc2ccccc2N)cc1 | inactive
8 | CC(=O)O[C@@]1(C)C[C@@H](O)[C@@H]2C=CO[C@@H](O[C@@H]3O[C@H](CO)[C@@H](O)[C@H](O)[C@H]3O)[C@@H]21 | inactive
9 | Cc1cc(C(=O)O)c(=O)[nH]c1C | inactive
10 | COc1cccc(S(=O)(=O)N2C[C@@H](O)COC[C@@H]3O[C@H](CC(=O)N4CCN(C)CC4)CC[C@H]32)c1 | inactive
11 | C[C@H]1CCCCO[C@@H](CN(C)C(=O)Nc2ccccc2)[C@@H](C)CN([C@@H](C)CO)C(=O)c2cc(NC(=O)Nc3ccccc3)ccc2O1 | inactive
12 | COC(=O)CCCCCCC(=O)Nc1ccc([C@H]2O[C@H](CSc3nc(-c4ccccc4)c(-c4ccccc4)o3)C[C@H](c3ccc(NC(=O)CCCCCCC(=O)OC)cc3)O2)cc1 | inactive
13 | CCC1(O)CC2CN(CCc3c([nH]c4ccccc34)C(C(=O)OC)(c3cc4c(cc3OC)N(C=O)C3C(O)(C(=O)OC)C(OC(C)=O)C5(CC)C=CCN6CCC43C65)C2)C1.O=S(=O)(O)O (centres undefined) | active
14 | C[C@@H]1CCCCO[C@H](CN(C)C(=O)Nc2cccc3ccccc23)[C@H](C)CN([C@@H](C)CO)C(=O)c2cc(NC(=O)c3ccccc3)ccc2O1 | inactive
15 | COc1ccc(S(=O)(=O)Nc2ccc3c(c2)C(=O)N([C@H](C)CO)C[C@H](C)[C@@H](CN(C)C(=O)c2ccccc2)OCCCC[C@@H](C)O3)cc1 | inactive
16 | O=C(Oc1ccccc1C(=O)O)c1ccccc1O | inactive
17 | COc1ccc(CNC(=O)c2cc3c(c(-c4cccc(-c5ccc(C#N)cc5)c4)n2)[C@@H](CCO)N([S@](=O)C(C)(C)C)C3)cc1 | inactive

Row | Structure (SMILES) | cytotoxicity call
18 | COc1ccc(S(=O)(=O)Nc2ccc3c(c2)C(=O)N([C@@H](C)CO)C[C@H](C)[C@@H](CN(C)Cc2ccccc2)OCCCC[C@@H](C)O3)cc1 | inactive
19 | CC(C)NC(=O)N(C)C[C@@H]1Oc2ccc(NC(=O)Nc3ccc4c(c3)OCO4)cc2CC(=O)N([C@H](C)CO)C[C@H]1C | inactive
20 | O=C(C[C@H]1C[C@H]2c3cc(NC(=O)NC4CCCC4)ccc3O[C@H]2[C@H](CO)O1)NCc1ccc(Oc2ccccc2)cc1 | active
21 | C[C@H](CO)N1C[C@H](C)[C@H](CN(C)Cc2ccc(C(=O)Nc3ccccc3N)cc2)Oc2c(NS(=O)(=O)c3ccc(Cl)cc3)cccc2C1=O | active
22 | C[C@@H]1CN([C@H](C)CO)C(=O)c2ccccc2-c2ccccc2CO[C@@H]1CN(C)C(=O)Nc1ccc(-c2ccccc2)cc1 | inactive
23 | Cc1ccc(S(=O)(=O)Nc2ccc3c(c2)C(=O)N([C@H](C)CO)C[C@@H](C)[C@H](CN(C)C(=O)NC(C)C)O3)cc1 | inactive
24 | CCCNC(=O)N[C@@H]1CC[C@H](CC(=O)N2CCN(C)CC2)O[C@H]1CO | inactive
25 | COc1ccc(NC(=O)N(C)C[C@H]2OCCCC[C@H](C)Oc3ccc(NS(=O)(=O)c4cccs4)cc3C(=O)N([C@@H](C)CO)C[C@@H]2C)cc1 | inactive
26 | C[C@H](CO)N1C[C@H](C)[C@H](CN(C)Cc2ccc(Oc3ccccc3)cc2)Oc2c(NC(=O)Nc3ccc(C(F)(F)F)cc3)cccc2C1=O | inactive
27 | C[C@H](CO)N1C[C@H](C)[C@@H](CN(C)S(=O)(=O)c2cccs2)Oc2ccc(NC(=O)CCCN(C)C)cc2C1=O | inactive
28 | Cc1noc(C)c1NC(=O)Nc1ccc2c(c1)C(=O)N([C@H](C)CO)C[C@H](C)[C@@H](CN(C)C(=O)NC1CCCCC1)OCCCC[C@H](C)O2 | inactive
29 | COc1ccc(NC(=O)Nc2ccc3c(c2)C(=O)N([C@@H](C)CO)C[C@@H](C)[C@@H](CN(C)C(=O)Nc2ccc(OC)cc2)OCCCC[C@H](C)O3)cc1 | inactive
30 | C=CCC[C@@H](Cc1ccc(F)cc1)C(=O)O[C@H](CNC(=O)[C@@H](CC=C)CC(=O)N(CCO)Cc1ccccc1)c1ccccc1 | inactive
31 | C[C@H]1CN([C@@H](C)CO)C(=O)c2cc(NC(=O)Nc3ccc(F)cc3)ccc2O[C@@H]1CN(C)Cc1ccc(C(F)(F)F)cc1 | inactive
32 | CO[C@@H]1CN(C)C(=O)c2cc(NC(=O)C3CC3)ccc2OC[C@H](C)N(C(=O)C2CCOCC2)C[C@@H]1C | inactive
33 | Cc1ccc(S(=O)(=O)N(C)C[C@@H]2Oc3c(NS(=O)(=O)c4cccs4)cccc3C(=O)N([C@@H](C)CO)C[C@H]2C)cc1 | inactive
34 | COc1ccc(S(=O)(=O)Nc2cccc3c2O[C@H](CN(C)Cc2ccc(-c4ccccc4)cc2)[C@H](C)CN([C@H](C)CO)C3=O)cc1 | inactive

From the antibiotic and cytotoxicity screens of Wong et al. (2023)
